Test results: PubChem BioAssay (Tox21)
Where “and” joins values, the source holds several entries; their conditions need not be identical. Equal entries are not always repeated. Inconclusive results are not listed. Calls of active or inactive are those of the source. Unless noted, the call rests on the fitted dose curve.

What was measured:
[1] = Nuclear factor erythroid 2-related factor 2/antioxidant responsive element (Nrf2/ARE) small molecule agonists: qHTS cell viability counter screen in human keratinocytes (AID 1919968; active means well fitted curve in the direction sought with a large enough effect in the repeat runs; an effect the other way counts as inactive or inconclusive; further: nearly all actives have a fitted effect of over 55% in size; further: potency means the concentration at half of the fitted maximal effect)
Procedure, shortened: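 Viability counter-screen: KeratinoSens reporter cells, DMSO-delivered compounds, 23 h at 37 C, CellTiter-Fluor fluorescence.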

[2] = biological target: Gonadotropin-releasing hormone receptor (Homo sapiens) (UniProt P30968); experiment: Human gonadotropin-releasing hormone receptor (GnRHR) small molecule agonists, calcium flux assay in GnRHR-HEK293 cells (AID 1920063); further: nearly all actives have a fitted effect of over 35% in size
Sequence of Gonadotropin-releasing hormone receptor (Homo sapiens) (P30968 whole entry, looked up): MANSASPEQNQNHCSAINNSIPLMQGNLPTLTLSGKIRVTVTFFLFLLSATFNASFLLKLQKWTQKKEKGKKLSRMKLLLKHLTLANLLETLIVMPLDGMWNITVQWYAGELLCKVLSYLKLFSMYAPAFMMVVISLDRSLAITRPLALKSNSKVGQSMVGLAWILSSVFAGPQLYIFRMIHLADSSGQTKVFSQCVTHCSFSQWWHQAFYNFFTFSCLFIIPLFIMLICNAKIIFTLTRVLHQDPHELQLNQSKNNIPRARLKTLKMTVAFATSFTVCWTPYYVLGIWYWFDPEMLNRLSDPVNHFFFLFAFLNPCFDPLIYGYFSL
Procedure, shortened: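 Tox21-format agonist screen using human GnRHR-expressing HEK293 cells and a fluorescent calcium dye; kinetic 3-min fluorescence reading after compound addition, 15-point concentration series run in triplicate.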

[3] = biological target: KiSS-1 receptor (Homo sapiens) (UniProt Q969F8); experiment: Human kisspeptin (KISS1R) small molecule agonists, calcium flux assay in KISS1R-HEK293 cells (AID 1920064; active means well fitted curve in the direction sought with a large enough effect in the repeat runs; an effect the other way counts as inactive or inconclusive)
Sequence of KiSS-1 receptor (Homo sapiens) (Q969F8 whole entry, looked up): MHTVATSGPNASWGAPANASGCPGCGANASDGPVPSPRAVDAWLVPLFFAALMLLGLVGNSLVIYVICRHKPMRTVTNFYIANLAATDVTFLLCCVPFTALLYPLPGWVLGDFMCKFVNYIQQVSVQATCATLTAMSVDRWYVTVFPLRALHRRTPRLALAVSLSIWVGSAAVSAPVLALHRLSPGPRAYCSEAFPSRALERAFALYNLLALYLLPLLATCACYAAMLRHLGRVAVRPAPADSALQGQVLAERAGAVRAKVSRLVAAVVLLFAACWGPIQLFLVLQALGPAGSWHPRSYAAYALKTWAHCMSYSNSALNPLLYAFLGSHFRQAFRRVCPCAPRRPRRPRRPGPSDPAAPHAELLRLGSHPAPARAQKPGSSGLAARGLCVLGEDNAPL
Procedure, shortened: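 Intracellular calcium mobilization in KISS1R-HEK293 cells was recorded by fluorescence (Ex/Em 480/540) for 3 min following compound addition to cells pre-loaded 1 h with calcium dye.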

[4] = G protein-coupled receptor (GPCR) small molecule agonists, calcium flux assay: HEK293 wild type cell line counter screen (AID 1920065)
Procedure, shortened: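 In this agonist-mode screen, ATP is the positive control and DMSO the vehicle. Cells grow 18 h before a 1 h dye incubation at 37 C; signal is taken at Ex/Em 480/540 over 3 min.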

[5] = p53 small molecule agonists, cell-based qHTS assay with human liver microsomes (AID 1963577);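 further: p53 response element beta-lactamase reporter cells with liver microsomes plus NADPH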
Procedure, shortened: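 HLM-supplemented p53RE-bla reporter assay: 16 h compound exposure at 37 C, microsomes and NADPH each 0.5 mg/mL final, read by fluorescence intensity.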

[6] = p53 small molecule agonists, cell-based qHTS assay with rat liver microsomes (AID 1963578); further: potency means the concentration at half of the fitted maximal effect
Procedure, shortened: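 Quantitative HTS of the Tox21 10K library: p53RE-bla cells, rat liver microsomes plus NADPH at 0.5 mg/mL final each, 16 h at 37 C, beta-lactamase fluorescence detection.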

[7] = p53 small molecule agonists, cell-based qHTS assay with human liver microsomes: qHTS cell viability counter screen (AID 1963579); further: nearly all actives have a fitted effect of over 45% in size; further: potency means the concentration at half of the fitted maximal effect
Procedure, shortened: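 Viability of p53RE-bla cells is measured as CellTiter-Glo luminescence following a 16 h, 37 C incubation with compound, liver microsomes from human donors and NADPH.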

[8] = p53 small molecule agonists, cell-based qHTS assay with rat liver microsomes: qHTS cell viability counter screen (AID 1963580); further: nearly all actives have a fitted effect of over 45% in size; further: potency means the concentration at half of the fitted maximal effect
Procedure, shortened: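 HCT-116 p53RE-bla, 4,000 cells/well, 5 h pre-incubation; cpd + rat liver microsomes 0.5 mg/mL + NADPH 0.5 mg/mL (final); 16 h, 37 C; CellTiter-Glo, 30 min RT; luminescence.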

[9] = biological target: 5-hydroxytryptamine receptor 2A (Homo sapiens) (UniProt P28223); experiment: 5-hydroxytryptamine receptor 2A (HTR2A) small molecule agonists, cell-based qHTS assay (AID 1963587); further: nearly all actives have a fitted effect of over 30% in size
Sequence of 5-hydroxytryptamine receptor 2A (Homo sapiens) (P28223 whole entry, looked up): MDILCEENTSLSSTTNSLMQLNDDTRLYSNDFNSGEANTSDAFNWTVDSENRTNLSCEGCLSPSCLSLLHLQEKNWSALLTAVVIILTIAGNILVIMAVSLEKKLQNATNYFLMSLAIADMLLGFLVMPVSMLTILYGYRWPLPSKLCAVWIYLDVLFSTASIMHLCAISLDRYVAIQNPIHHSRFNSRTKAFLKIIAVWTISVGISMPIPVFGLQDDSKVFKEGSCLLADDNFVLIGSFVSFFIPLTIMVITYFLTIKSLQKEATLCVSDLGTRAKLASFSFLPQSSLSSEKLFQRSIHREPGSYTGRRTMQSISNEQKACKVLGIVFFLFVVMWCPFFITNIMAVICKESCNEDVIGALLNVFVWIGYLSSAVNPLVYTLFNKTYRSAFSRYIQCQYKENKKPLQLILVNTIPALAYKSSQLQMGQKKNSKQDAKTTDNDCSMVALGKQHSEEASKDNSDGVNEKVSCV
Procedure, shortened: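 Kinetic calcium-flux fluorescence (2 min, 1 sec intervals) after compound addition in agonist mode. HTR2A-CHO cells were cultured 18 h, then dye-loaded 1 h at 37 C.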

[10] = biological target: Muscarinic acetylcholine receptor M1 (Homo sapiens) (UniProt P11229); experiment: Cholinergic receptor muscarinic 1 (CHRM1) small molecule antagonists, cell-based qHTS assay (AID 1963588); further: nearly all actives have a fitted effect of over 40% in size; further: potency means the concentration at half of the fitted maximal effect
Sequence of Muscarinic acetylcholine receptor M1 (Homo sapiens) (P11229 whole entry, looked up): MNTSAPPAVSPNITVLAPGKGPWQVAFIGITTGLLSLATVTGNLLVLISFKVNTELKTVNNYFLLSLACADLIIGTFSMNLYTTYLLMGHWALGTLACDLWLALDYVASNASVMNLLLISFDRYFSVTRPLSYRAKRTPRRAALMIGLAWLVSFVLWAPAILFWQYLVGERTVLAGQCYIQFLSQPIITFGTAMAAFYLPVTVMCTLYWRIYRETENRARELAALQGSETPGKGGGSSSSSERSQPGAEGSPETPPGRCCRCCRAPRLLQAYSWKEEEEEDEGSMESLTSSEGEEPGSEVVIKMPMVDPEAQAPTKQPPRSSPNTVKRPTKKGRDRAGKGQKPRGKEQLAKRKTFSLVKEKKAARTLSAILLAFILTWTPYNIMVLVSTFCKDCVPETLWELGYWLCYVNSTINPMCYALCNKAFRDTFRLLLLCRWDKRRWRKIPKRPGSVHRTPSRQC
Procedure, shortened: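 CHRM1-CHO calcium-flux assay, antagonist mode. Cells were seeded 18 h, dye-loaded 1 h at 37 C and given compound for 5 min at RT, then acetylcholine was added at 50nM. FDSS fluorescence was read 3 min; 15 concentrations, three runs.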

[11] = biological target: Muscarinic acetylcholine receptor M1 (Homo sapiens) (UniProt P11229); experiment: Cholinergic receptor muscarinic 1 (CHRM1) small molecule agonists, cell-based qHTS assay (AID 1963589); further: nearly all actives have a fitted effect of over 35% in size
Procedure, shortened: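 Stable CHRM1-CHO cells (human receptor) were incubated 18 h, dye-loaded for 1 h at 37 C and exposed to test compounds for agonist activity, with calcium-dependent fluorescence followed kinetically.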

[12] = biological target: Beta-2 adrenergic receptor (Homo sapiens) (UniProt P07550); experiment: Adrenergic beta2 receptor (ADRB2) small molecule antagonists, cell-based qHTS assay (AID 1963592); further: series mostly up to about 92 µM; nearly all actives have a fitted effect of over 50% in size
Sequence of Beta-2 adrenergic receptor (Homo sapiens) (P07550 whole entry, looked up): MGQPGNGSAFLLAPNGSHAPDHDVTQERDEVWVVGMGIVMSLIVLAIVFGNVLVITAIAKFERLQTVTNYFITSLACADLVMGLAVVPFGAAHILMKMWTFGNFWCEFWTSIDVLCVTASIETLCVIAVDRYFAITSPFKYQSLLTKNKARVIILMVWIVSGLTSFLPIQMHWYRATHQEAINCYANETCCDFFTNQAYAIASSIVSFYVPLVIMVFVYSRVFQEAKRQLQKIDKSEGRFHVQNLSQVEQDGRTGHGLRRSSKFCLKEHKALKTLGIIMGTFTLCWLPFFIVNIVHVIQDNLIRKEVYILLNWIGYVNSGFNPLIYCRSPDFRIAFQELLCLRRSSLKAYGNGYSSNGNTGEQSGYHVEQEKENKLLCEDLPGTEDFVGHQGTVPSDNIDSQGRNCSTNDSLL
Procedure, shortened: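 Cells (CHO, stable ADRB2 overexpression) incubated 18-20hr at 37C; compounds added from DMSO; agonist mix (1nM isoproterenol, 100uM IBMX, 25uM Ro-20-1724) added; 0.5hr RT; d2-cAMP and anti-cAMP-cryptate added; 1hr RT; 665/615 nm read.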

[13] = biological target: D(2) dopamine receptor (Homo sapiens) (UniProt P14416); experiment: Dopamine D2 receptor (DRD2) small molecule agonists, cell-based qHTS assay (AID 1963594); further: nearly all actives have a fitted effect of over 35% in size
Sequence of D(2) dopamine receptor (Homo sapiens) (P14416 whole entry, looked up): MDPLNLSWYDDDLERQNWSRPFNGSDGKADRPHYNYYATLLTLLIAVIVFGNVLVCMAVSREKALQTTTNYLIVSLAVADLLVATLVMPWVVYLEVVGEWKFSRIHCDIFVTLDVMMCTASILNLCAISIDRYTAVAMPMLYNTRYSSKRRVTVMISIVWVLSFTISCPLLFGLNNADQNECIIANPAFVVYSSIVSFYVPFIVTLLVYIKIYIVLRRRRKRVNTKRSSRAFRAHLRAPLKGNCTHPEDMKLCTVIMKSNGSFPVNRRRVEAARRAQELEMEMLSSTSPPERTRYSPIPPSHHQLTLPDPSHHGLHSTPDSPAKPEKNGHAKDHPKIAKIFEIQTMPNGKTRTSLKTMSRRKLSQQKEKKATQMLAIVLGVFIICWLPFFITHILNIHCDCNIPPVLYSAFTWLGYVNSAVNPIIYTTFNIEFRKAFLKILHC
Procedure, shortened: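 cAMP accumulation in DRD2-HEK293 cells measured by HTRF after 1 h detection; compounds added 10 min before NKH477 (200nM […]) forskolin-analogue stimulation, 30 min at room temperature, with Ro20-1724 present at 0.1 mM final.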

[14] = p53 small molecule agonists, cell-based qHTS assay: qHTS cell viability counter screen (AID 1963581); further: nearly all actives have a fitted effect of over 45% in size; further: potency means the concentration at half of the fitted maximal effect
Procedure, shortened: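 Compounds are pinned onto HCT-116 p53RE-bla cells and left 16 h at 37 C. Following the reporter FRET read, ATP is quantified by CellTiter-Glo luminescence after 30 min at room temperature.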

[15] = p53 small molecule agonists, cell-based qHTS assay (AID 1963582; active means well fitted activation curve with a large enough effect in the signal ratio in the repeat runs, not every such curve was filed as active; the % refers to the signal ratio)
Procedure, shortened: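 Agonist activity was scored from beta-lactamase FRET fluorescence in p53RE-bla cells treated 16 h at 37 C with compounds in DMSO, substrate incubation being 2 h at room temperature.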

[16] = biological target: 5-hydroxytryptamine receptor 2A (Homo sapiens) (UniProt P28223); experiment: 5-hydroxytryptamine receptor 2A (HTR2A) small molecule antagonists, cell-based qHTS assay (AID 1963586); further: nearly all actives have a fitted effect of over 45% in size; further: potency means the concentration at half of the fitted maximal effect
Procedure, shortened: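 Antagonist-mode intracellular calcium assay: DOI (4 nM) added after 5 min compound pre-incubation at room temperature to dye-loaded HTR2A-CHO cells. Fluorescence followed for 3 min, sampled every second.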

[17] = cAMP Responsive Elements (CRE) small molecule agonists, cell-based qHTS assay (AID 1963590)
Procedure, shortened: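 FRET-based beta-lactamase readout (LiveBLAzer B/G, 2 h RT) quantified CRE activation in HEK 293T CRE-bla cells after 3 h treatment with DMSO-dissolved compounds.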

[18] = cAMP Responsive Elements (CRE) small molecule antagonists, cell-based qHTS assay (AID 1963591; active means well fitted inhibition curve with a large enough effect in the signal ratio in the repeat runs, not every such curve was filed as active; the % refers to the signal ratio)
Procedure, shortened: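 qHTS in CRE-bla HEK 293T cells: compound in DMSO, then 0.25 uM NKH477 (final), 3 h at 37 °C/5% CO2; beta-lactamase FRET read-out after 2 h substrate incubation.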

[19] = biological target: D(2) dopamine receptor (Homo sapiens) (UniProt P14416); experiment: Dopamine D2 receptor (DRD2) small molecule antagonists, cell-based qHTS assay (AID 1963595; active means well fitted inhibition curve with a large enough effect in the signal ratio in the repeat runs, with a control signal flat; the % refers to the signal ratio)
Procedure, shortened: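 In this cell-based antagonist screen, compounds act for 10 min at room temperature before a 30 min challenge with 12 nM quinpirole and 200 nM NKH477. cAMP is quantified by HTRF competition in DRD2-HEK293 cells containing 0.1 mM Ro20-1724.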

[20] = biological target: Beta-2 adrenergic receptor (Homo sapiens) (UniProt P07550); experiment: Adrenergic beta2 receptor (ADRB2) small molecule agonists, cell-based qHTS assay (AID 1963593);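 further: CHO cells stably overexpressing human ADRB2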
Procedure, shortened: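 CHO cells stably over-expressing ADRB2 were plated overnight at 37C, then dosed with compounds plus a stimulation mix containing 100uM IBMX and 25uM Ro-20-1724 for 0.5hr at room temperature. cAMP was measured by HTRF competition, 1hr.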

Measured: Potency

Clc1ccc(CCC(Cn2ccnc2)Sc2c(Cl)cccc2Cl)cc1 (stereo not given)
active: [1] 29.8 µM
not listed: [14] | [15] | [16] | [17] | [18] | [19] | [20]
inactive: all other assays above

CON(C)C(=O)Nc1ccc(Br)cc1
not listed: [8] | [20]
inactive: all other assays above

CN1CCC(O)(c2ccc(F)cc2)C(C(=O)c2ccc(F)cc2)C1 (stereo not given)
not listed: [10] | [14]
inactive: all other assays above

CC(C)COP(=O)(OCC(C)C)OCC(C)C
not listed: [6] | [12]
inactive: all other assays above

OCCCBr
active: [8] 1.45 µM
not listed: [7] | [12] | [13] | [14] | [15] | [20]
inactive: all other assays above

CC1CCC(C(C)C)C(OC(=O)c2ccccc2N)C1 (stereo not given)
inactive: [2] | [3] | [4] | [5] | [8] | [11] | [17] | [12] | [13]
active: [1] 30.2 µM | [6] 35.8 µM | [7] 35.8 µM | [14] 31.9 µM

O=C(Nc1ccccc1)N(Cc1ccc(Cl)cc1)C1CCCC1
active: [10] 37.5 µM
not listed: [6] | [15] | [17] | [18]
inactive: all other assays above

CC(C)C(Nc1ccc(C(F)(F)F)cc1Cl)C(=O)OC(C#N)c1cccc(Oc2ccccc2)c1 (stereo not given)
not listed: [7] | [13] | [14] | [15] | [16] | [17] | [20]
inactive: all other assays above

O=C(O)CBr
not listed: [6] | [12] | [13] | [14] | [20]
inactive: all other assays above

O=C1CC[C@@]2(O)[C@H]3Cc4ccc(O)c5c4[C@@]2(CCN3CC2CC2)[C@H]1O5
not listed: [9] | [10] | [11] | [12] | [16]
inactive: all other assays above

O=[N+]([O-])c1ccc(Nc2ccccc2)cc1
active: [1] 61.6 µM | [16] 16.9 µM and 16.8 µM
not listed: [7] | [14] | [15] | [17] | [18] | [20]
inactive: all other assays above

N#CN=C1SCCN1Cc1ccc(Cl)nc1
not listed: [14]
inactive: all other assays above

CCS(=O)(=O)C(C)(C)S(=O)(=O)CC
not listed: [6] | [10] | [13] | [20]
inactive: all other assays above

c1ccc2c(c1)Sc1ccccc1N2CC1CN2CCC1CC2 (stereo not given)
active: [1] 33.5 µM
not listed: [6] | [9] | [10] | [15] | [17] | [18] | [20]
inactive: all other assays above

CCOC(=O)CC(=O)CCl
not listed: [8] | [15] | [20]
inactive: all other assays above

CCOC(=O)N(C)C(=O)CSP(=S)(OCC)OCC
not listed: [10] | [14] | [18] | [20]
inactive: all other assays above

O=C1CCCCC1Cl (stereo not given)
not listed: [12] | [15] | [20]
inactive: all other assays above
